Measured values: the supplement of paper PMC11732987, “Enantioselective OTUD7B fragment discovery through chemoproteomics screening and high-throughput optimisation” (Communications Chemistry, 2025)

Tests used:
Test in all cases: log2 ratio of Biotin-Ahx-Ub-VS probe labelling (fragment/DMSO); higher = less target engagement (more negative = stronger competition), active = hit call of the paper (q ≤ 0.05, log2 ratio ≤ -1)
Conditions in all cases: compound concentration: 200 uM; treatment time: 3 h
[1] = target: USP34 (UniProt Q70CQ2)
USP34, sequence (Q70CQ2 whole entry, the tested form may be a part): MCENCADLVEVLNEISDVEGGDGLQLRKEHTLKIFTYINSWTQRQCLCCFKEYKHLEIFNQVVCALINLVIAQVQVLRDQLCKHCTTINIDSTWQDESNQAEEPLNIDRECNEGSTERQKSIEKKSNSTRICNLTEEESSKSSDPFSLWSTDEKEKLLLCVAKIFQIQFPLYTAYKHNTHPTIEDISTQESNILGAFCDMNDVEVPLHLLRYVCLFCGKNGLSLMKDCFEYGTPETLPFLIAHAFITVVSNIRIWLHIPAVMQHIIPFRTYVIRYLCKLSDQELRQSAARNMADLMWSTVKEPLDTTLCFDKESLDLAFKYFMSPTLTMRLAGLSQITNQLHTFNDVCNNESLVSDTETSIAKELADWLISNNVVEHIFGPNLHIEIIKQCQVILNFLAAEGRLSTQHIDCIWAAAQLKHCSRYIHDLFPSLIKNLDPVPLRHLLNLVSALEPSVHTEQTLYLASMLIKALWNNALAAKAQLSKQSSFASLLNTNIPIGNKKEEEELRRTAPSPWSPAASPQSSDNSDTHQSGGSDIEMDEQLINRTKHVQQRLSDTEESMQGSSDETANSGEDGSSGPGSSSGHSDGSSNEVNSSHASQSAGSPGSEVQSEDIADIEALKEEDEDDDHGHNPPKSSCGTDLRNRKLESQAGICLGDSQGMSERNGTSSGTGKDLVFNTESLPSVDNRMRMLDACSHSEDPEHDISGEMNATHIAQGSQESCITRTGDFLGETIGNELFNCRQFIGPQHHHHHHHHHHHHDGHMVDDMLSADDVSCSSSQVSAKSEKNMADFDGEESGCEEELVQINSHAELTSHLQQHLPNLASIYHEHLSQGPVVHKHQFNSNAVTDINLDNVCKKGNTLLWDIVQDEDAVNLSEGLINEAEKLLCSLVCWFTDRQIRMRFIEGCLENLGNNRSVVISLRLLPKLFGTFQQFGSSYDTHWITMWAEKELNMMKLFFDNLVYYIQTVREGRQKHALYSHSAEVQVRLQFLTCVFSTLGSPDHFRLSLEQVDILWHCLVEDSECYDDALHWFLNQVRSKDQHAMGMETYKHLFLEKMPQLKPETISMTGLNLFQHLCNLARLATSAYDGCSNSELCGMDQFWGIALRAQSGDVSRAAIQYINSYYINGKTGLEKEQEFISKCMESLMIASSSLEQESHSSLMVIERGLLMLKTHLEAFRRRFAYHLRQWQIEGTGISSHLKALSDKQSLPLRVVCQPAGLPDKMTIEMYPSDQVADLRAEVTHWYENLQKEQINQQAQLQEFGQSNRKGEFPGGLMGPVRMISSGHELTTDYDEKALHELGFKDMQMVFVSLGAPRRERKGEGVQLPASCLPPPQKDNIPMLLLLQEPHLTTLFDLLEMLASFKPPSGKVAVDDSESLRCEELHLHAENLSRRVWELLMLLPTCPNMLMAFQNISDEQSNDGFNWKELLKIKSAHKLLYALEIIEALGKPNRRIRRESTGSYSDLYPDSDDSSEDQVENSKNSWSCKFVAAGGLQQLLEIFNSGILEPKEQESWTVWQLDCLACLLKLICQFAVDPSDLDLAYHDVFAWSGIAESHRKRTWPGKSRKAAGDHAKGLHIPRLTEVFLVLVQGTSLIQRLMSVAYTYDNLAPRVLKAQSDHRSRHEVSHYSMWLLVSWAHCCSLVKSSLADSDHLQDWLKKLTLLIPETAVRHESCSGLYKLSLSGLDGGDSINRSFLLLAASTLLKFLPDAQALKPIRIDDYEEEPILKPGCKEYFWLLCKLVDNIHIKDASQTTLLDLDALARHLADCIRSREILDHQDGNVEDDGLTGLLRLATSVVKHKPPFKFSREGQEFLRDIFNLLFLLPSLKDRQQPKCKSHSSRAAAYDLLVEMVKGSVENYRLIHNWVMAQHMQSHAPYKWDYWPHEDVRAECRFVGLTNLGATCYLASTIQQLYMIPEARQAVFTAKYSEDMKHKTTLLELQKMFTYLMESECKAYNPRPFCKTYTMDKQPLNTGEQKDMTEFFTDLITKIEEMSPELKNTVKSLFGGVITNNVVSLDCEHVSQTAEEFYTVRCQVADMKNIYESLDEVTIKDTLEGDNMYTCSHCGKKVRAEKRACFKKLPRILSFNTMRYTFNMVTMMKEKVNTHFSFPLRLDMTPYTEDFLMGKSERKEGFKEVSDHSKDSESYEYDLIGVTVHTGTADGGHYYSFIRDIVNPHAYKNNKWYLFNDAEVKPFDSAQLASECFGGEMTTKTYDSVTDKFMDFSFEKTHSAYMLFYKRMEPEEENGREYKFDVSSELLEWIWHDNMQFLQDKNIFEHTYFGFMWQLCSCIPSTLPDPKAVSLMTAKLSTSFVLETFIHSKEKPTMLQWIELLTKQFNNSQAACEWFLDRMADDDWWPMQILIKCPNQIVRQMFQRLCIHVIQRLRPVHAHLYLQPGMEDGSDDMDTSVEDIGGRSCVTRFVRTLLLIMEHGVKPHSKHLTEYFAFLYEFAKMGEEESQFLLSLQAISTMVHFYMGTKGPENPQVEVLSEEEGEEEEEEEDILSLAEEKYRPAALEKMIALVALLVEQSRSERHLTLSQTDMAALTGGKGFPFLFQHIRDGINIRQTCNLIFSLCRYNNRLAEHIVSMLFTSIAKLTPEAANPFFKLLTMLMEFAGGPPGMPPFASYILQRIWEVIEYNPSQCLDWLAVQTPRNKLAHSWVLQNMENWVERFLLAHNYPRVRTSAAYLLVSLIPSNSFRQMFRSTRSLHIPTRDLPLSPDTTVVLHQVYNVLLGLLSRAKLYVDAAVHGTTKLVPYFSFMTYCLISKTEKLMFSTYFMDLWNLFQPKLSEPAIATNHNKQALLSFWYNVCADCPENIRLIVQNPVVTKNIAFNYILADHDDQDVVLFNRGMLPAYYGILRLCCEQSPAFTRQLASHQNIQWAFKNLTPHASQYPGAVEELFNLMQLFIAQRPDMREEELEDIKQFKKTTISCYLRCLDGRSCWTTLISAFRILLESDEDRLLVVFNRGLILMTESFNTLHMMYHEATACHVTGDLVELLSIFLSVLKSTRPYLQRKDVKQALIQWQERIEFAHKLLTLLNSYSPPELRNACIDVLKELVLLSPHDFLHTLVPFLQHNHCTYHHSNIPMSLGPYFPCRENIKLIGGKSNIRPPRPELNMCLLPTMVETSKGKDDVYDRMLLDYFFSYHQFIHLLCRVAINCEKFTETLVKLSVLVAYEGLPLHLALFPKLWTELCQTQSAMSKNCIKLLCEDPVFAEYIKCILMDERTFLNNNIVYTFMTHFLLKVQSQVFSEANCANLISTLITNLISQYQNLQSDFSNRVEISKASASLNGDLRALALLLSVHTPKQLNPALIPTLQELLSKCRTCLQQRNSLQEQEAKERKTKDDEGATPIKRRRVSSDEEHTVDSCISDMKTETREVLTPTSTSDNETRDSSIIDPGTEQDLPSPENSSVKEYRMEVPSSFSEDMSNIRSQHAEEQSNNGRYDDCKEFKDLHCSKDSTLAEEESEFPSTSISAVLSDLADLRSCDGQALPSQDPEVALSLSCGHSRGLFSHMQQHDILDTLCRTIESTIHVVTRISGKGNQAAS
Summary of the method: (§1)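 Average log2 ratios of fragment over vehicle were obtained by unpaired t-test from global-median-normalised Spectronaut label-free quantities. Proteins with ≥2 unique peptides were included. HEK293T lysate (495 µg per sample) was treated in triplicate with fragment at 200 µM or vehicle for 3 h, then with Biotin-Ahx-Ub-VS at 0.5 µM final for 1 h, and labelled DUBs were NeutrAvidin-enriched and run by diaPASEF LC-MS/MS.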

[2] = target: T1, USP36 (UniProt Q9P275)
T1 sequence (whole entry): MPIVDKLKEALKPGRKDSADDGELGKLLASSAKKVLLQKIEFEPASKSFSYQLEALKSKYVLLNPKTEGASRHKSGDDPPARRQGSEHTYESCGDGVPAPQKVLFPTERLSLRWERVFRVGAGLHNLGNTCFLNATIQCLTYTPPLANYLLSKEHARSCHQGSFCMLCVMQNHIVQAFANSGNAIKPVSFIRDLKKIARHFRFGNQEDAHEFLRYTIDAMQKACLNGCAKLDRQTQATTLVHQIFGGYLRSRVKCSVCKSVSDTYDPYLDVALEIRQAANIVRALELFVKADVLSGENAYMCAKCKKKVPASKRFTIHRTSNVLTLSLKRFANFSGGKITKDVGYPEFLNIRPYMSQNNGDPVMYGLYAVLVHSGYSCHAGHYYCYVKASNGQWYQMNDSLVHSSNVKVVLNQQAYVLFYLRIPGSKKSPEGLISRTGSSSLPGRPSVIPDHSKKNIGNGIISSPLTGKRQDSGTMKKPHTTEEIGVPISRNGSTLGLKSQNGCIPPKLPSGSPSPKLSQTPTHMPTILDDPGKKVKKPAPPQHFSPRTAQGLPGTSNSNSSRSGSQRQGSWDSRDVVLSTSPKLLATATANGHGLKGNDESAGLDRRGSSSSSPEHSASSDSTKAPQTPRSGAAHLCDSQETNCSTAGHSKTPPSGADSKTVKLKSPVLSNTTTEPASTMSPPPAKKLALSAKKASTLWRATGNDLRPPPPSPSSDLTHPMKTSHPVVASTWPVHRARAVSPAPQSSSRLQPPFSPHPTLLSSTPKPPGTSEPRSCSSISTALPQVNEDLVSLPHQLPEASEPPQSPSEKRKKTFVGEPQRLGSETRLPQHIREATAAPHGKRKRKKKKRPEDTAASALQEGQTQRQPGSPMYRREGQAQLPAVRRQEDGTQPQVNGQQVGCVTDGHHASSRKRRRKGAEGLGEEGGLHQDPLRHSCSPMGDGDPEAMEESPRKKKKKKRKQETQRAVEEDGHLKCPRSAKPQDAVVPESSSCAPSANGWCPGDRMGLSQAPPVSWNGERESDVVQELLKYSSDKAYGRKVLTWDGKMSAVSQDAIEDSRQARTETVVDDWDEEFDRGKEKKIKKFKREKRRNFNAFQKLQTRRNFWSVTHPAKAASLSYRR
Summary of the method: as §1

[3] = target: T2, USP38 (UniProt Q8NB14)
T2 sequence (whole entry): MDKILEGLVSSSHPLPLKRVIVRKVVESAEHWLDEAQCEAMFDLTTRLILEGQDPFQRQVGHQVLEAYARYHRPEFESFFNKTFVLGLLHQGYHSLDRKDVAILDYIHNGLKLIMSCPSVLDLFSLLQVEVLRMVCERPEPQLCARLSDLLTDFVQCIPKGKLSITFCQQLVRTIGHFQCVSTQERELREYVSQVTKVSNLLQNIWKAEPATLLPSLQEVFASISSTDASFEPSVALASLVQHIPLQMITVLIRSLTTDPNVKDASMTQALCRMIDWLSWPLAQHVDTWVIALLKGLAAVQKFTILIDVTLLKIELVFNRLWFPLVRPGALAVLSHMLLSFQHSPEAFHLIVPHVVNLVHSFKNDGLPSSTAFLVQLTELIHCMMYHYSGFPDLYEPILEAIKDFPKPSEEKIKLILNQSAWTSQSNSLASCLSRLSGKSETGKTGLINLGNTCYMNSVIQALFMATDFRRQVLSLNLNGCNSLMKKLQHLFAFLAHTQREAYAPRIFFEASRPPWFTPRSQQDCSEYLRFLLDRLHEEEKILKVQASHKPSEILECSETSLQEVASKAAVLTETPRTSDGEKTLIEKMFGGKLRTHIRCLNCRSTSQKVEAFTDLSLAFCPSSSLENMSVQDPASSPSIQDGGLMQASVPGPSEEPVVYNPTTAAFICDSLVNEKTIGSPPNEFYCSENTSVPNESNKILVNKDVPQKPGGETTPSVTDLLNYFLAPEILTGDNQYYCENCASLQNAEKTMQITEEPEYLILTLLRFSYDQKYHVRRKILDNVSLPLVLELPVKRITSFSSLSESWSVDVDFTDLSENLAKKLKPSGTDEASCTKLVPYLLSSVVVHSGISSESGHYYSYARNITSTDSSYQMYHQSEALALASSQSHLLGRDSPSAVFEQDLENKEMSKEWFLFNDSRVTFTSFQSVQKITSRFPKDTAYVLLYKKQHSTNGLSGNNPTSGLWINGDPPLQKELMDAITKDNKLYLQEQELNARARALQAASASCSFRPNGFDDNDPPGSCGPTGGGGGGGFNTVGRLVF
Summary of the method: as §1

[4] = target: T3, USP39 (UniProt Q53GS9)
T3 sequence (whole entry): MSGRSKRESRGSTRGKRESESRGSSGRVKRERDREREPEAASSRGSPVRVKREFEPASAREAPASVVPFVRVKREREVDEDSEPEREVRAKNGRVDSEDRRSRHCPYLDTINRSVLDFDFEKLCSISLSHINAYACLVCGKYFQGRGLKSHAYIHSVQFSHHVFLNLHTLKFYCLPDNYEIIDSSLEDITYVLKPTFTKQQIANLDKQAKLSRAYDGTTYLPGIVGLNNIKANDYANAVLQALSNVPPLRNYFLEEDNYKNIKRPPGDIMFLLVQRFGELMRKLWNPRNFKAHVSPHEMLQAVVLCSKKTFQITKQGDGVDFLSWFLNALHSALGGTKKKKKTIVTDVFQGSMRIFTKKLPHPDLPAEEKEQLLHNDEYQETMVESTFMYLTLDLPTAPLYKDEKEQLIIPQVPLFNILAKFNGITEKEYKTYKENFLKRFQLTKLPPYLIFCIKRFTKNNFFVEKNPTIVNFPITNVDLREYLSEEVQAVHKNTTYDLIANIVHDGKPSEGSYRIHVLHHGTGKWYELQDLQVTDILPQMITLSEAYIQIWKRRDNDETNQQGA
Summary of the method: as §1

[5] = target: T4, USP4 (UniProt Q13107)
T4 sequence (whole entry): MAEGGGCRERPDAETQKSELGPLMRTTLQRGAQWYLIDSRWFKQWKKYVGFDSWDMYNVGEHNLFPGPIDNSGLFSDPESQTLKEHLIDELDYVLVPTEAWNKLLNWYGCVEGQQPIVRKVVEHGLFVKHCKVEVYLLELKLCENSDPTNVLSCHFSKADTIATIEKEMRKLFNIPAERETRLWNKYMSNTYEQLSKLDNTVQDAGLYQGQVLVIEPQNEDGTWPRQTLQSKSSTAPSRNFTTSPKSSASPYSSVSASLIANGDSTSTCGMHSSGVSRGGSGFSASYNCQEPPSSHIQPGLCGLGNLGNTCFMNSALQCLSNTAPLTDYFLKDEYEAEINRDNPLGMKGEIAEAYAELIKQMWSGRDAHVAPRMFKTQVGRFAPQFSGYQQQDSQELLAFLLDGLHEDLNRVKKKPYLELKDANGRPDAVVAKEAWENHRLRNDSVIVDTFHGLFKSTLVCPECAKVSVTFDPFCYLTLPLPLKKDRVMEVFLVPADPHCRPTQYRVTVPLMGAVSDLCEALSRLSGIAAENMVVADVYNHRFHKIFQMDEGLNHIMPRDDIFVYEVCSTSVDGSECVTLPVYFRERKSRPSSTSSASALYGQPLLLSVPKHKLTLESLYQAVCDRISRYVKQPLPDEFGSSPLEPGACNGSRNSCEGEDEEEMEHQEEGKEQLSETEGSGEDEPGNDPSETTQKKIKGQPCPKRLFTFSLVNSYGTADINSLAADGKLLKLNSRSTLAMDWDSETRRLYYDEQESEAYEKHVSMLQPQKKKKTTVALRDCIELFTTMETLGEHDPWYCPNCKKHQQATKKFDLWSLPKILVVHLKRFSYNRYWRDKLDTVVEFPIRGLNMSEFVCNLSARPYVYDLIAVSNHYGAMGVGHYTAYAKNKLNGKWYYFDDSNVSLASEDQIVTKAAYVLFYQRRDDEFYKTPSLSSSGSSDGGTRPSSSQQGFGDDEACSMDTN
Summary of the method: as §1

Measured: log2 ratio of Biotin-Ahx-Ub-VS probe labelling

Cc1nc(CC2CCN(C(=O)CCl)CC2)no1
inactive: [1] -0.459 | [2] -0.425 | [3] -0.544 | [4] 0.344 | [5] -0.686
